Source: ChEMBL document CHEMBL3988442, “University of Dundee, Small-Polar-MMV Screening Library” (2021)
Among all 66,000 compounds or so, about 960 (1.5%) showed an effect of 50% or more. The sample as a whole holds a higher share of strong results than the screen did.

System: Trypanosoma brucei
Test: Trypanosoma brucei 72 hour study
Type: functional, organism-based
Set-up: scale not given: in the data most compounds retested in dose-response had high values

O=C(c1cc(C2CCCCN2CCO)n[nH]1)N1CCOCC1.O=CO (configuration not stated)
Percent Effect (30.3 µM, […]): -18.9%

CC(C)c1cc(C(=O)N2CCc3nc(C4CCCN4)ncc3C2)cs1.Cl (configuration not stated)
Percent Effect (30.3 µM, […]): -27.95%

CCN(CC)Cc1ccc(C(=O)N2CCCC2c2cnn(C)c2)o1 (configuration not stated)
Percent Effect (10 µM): 2.271%

CCOc1ccccc1NC(=O)NCc1ccoc1
Percent Effect (30 µM, 30.03 µM): -38.02%

CN(CC(=O)Nc1ccccc1C(=O)NC1CC1)Cc1ccccc1Cl
Percent Effect (30 µM, 30.03 µM): -3.79%

CNC(=O)CN(C)Cc1ccc(F)cc1Cl
Percent Effect (30 µM, 30.03 µM): -10.17%

CCOc1ccccc1NC(=O)CN(C)Cc1ccccc1Cl
Percent Effect (30 µM, 30.03 µM): 104.4%

CCOc1cccc(CNc2ccccc2Cl)c1O
Percent Effect (30 µM, 30.03 µM): -19.48%

CCOC(=O)c1ccccc1NC(=O)CN(C)Cc1ccccc1Cl.O=C(O)C(=O)O
Percent Effect (30 µM, 30.03 µM): 103.8%

O=C(NCCc1cccs1)[C@H]1CO[C@H]2CCN(CC3CC3)C[C@H]2C1.O=C(O)C(F)(F)F
Percent Effect (30.3 µM, […]): -52.96%

CN(CC(=O)c1ccc2[nH]c(=O)[nH]c2c1)Cc1ccc2c(c1)OCO2
Percent Effect (30.3 µM, […]): 2.207%

CCOCC(O)CN1CCN(C(=O)c2ccc(N(C)C)nn2)CC1 (configuration not stated)
Percent Effect (30.3 µM, […]): -26.53%
Percent Effect (10 mM, 10 mM as filed; unlikely as a test dose): -123.6%

Cc1noc(NC(=O)c2ccccc2)n1
Percent Effect (30.3 µM, […]): 22.26%

Cc1noc(NC(=O)CCNC(=O)c2ccc(Br)cc2)n1
Percent Effect (30.3 µM, […]): -27.06%

COc1cc(C(=O)Nc2nc(C)no2)ccc1C
Percent Effect (30 µM, 30.03 µM): 38.15%

COc1cc(C(=O)Nc2nc(C)no2)ccc1OC(F)F
Percent Effect (10 µM): -60.85%

Cc1noc(NC(=O)c2ccc(Br)cc2)n1
Percent Effect (30 µM, 30.03 µM): 95.54%

Cc1noc(NC(=O)c2ccc(F)cc2)n1
Percent Effect (30.3 µM, […]): 23.19%

Cc1noc(NC(=O)c2cccc(Br)c2)n1
Percent Effect (30.3 µM, […]): 69.68%

COc1cc(C(=O)Nc2nc(C)no2)cc(OC)c1Br
Percent Effect (10 µM): -27.84%

Cc1noc(NC(=O)c2ccc(OC(F)(F)F)cc2)n1
Percent Effect (30 µM, 30.03 µM): 107.1%

Cc1noc(NC(=O)c2ccc(C)c(F)c2)n1
Percent Effect (30 µM, 30.03 µM): 65.47%

Cc1noc(NC(=O)c2ccc(C#N)cc2)n1
Percent Effect (30.3 µM, […]): -1.812%

Cc1ccc(C(=O)Nc2nc(C)no2)cc1
Percent Effect (30.3 µM, […]): 24.35%

CN1CCc2c(C#N)c(NCCCN3CCOCC3)n3cnnc3c2C1.Cl.Cl
Percent Effect (30 µM, 30.03 µM): 29.08%

CCOc1ccccc1CN1CCc2nc3ccsc3c(=O)n2CC1.Cl
Percent Effect (30.3 µM, […]): -5.491%

CCOC1COC2(CCN(Cc3ccc(C)c(C)c3)CC2)C1.O=C(O)C(F)(F)F (configuration not stated)
Percent Effect (30.3 µM, […]): 17.79%

COc1ccc(NS(=O)(=O)c2cnc(NC(C)=O)s2)cc1
Percent Effect (30.3 µM, […]): -9.359%

CN(Cc1cccnc1)[C@@H]1CN(Cc2cnn(C)c2)[C@@H]2CCCO[C@H]12.O=C(O)C(F)(F)F.O=C(O)C(F)(F)F.O=C(O)C(F)(F)F.O=C(O)C(F)(F)F
Percent Effect (30.3 µM, […]): -6.057%

N#Cc1ccc(CNC(=O)C2=NN(c3ccccc3)C(=O)CN2)cc1
Percent Effect (30 µM, 30.03 µM): -22.79%

O=C(NCc1cccnc1)C1=NN(c2ccccc2)C(=O)CN1
Percent Effect (30 µM, 30.03 µM): 71.31%

O=C(Nc1cccnc1)C1=NN(c2ccccc2)C(=O)CN1
Percent Effect (10 µM): -65.06%

CC(C)(C)CN1CCN(CC2CC2)C(CCO)C1 (configuration not stated)
Percent Effect (30 µM, 30.03 µM): -40.11%

O=C(Nc1ccccn1)C1(n2cnnn2)CCCCC1
Percent Effect (30 µM, 30.03 µM): -28.83%

O=C(O)C(F)(F)F.O=C1N(Cc2ccncc2)CCC12CCCN(c1ncc(F)cn1)C2 (configuration not stated)
Percent Effect (30.3 µM, […]): -38.62%

Cl.c1ccc(CCNc2cccc(C3CCCNC3)n2)cc1 (configuration not stated)
Percent Effect (30.3 µM, […]): 66.04%

Cn1ccc2c(C(=O)N3CCC(C(N)=O)CC3)cccc21
Percent Effect (30 µM, 30.03 µM): 51.42%

Cn1cc(CN2CCC(F)(F)C3(CCN(c4cccnc4)C3)C2)cn1.O=C(O)C(F)(F)F.O=C(O)C(F)(F)F (configuration not stated)
Percent Effect (30.3 µM, […]): 3.133%

Cc1ccc(S(=O)(=O)N2CCC(S(=O)(=O)c3nncn3C)CC2)cc1C
Percent Effect (30 µM, 30.03 µM): -15.11%

CN(C)c1ncc(-c2ccc(F)cc2)c(C2CNCCO2)n1.Cl (configuration not stated)
Percent Effect (30.3 µM, […]): 29.73%

Cc1ccc(Cl)c(CN2CCC(c3nccn3C(C)C)CC2)c1F
Percent Effect (30 µM, 30.03 µM): 104.1%

C1CC(NCC2CC2)CN(Cc2noc(C3CC3)n2)C1 (configuration not stated)
Percent Effect (30.3 µM, […]): -4.666%

CCN(CC)C1COc2c(cc(Br)c(C)c2C)C1=O (configuration not stated)
Percent Effect (30.3 µM, […]): -8.815%

Cc1ccc(-c2cc(C(F)(F)F)nc(N3CCOCC3)n2)s1
Percent Effect (30 µM, 30.03 µM): -24.17%

O=C(c1cc(-c2ccn(CC3CC3)n2)n2ccccc12)N1CCCO1
Percent Effect (30.3 µM, […]): -0.5665%

Cc1[nH]nc(CCC(=O)N2CCc3ncnc(NCCO)c3CC2)c1C
Percent Effect (30 µM, 30.03 µM): -37%

Cc1ccc2c(c1)C(NCc1ccccn1)CC2 (configuration not stated)
Percent Effect (30 µM, 30.03 µM): 31.05%

CN1CCCC[C@@H]2[C@H]1[C@@H](c1ccccc1)CCN2S(=O)(=O)N1CCCC1
Percent Effect (30.3 µM, […]): 98.76%

CCc1cc(N2C[C@H](C3CC3)[C@@H](N)C2)nc(N2CCOCC2)n1
Percent Effect (30 µM, 30.03 µM): -22.85%

CN(C)CC1(O)CCN(C(=O)Cc2ccc(Cl)c(Cl)c2)C1 (configuration not stated)
Percent Effect (30 µM, 30.03 µM): -2.195%

COc1cccc(C(=O)N2CCc3nc(C4CCCN4)ncc3C2)c1.Cl (configuration not stated)
Percent Effect (30.3 µM, […]): -17.69%

Cn1ncc2c(N3CCN4CCCCC4C3)nc(C3CCCC3)nc21 (configuration not stated)
Percent Effect (30 µM, 30.03 µM): -37.34%

CCCC(=O)N(CCCN1CCOCC1)c1nc2c(C)c(C)ccc2s1.Cl
Percent Effect (30.3 µM, […]): 27.33%

Fc1ccc(CNCc2nnc3n2CC(C(F)(F)F)CC3)cc1 (configuration not stated)
Percent Effect (30 µM, 30.03 µM): -35.58%

CC(C)Nc1ccnc(N2Cc3cnc(C(C)(C)C)nc3C2)n1
Percent Effect (30 µM, 30.03 µM): -43.35%

CCC1(O)CCCN(c2nc(-c3ccccn3)nc3c2c(C)nn3C)C1 (configuration not stated)
Percent Effect (30 µM, 30.03 µM): 51.81%

COc1cc(CNC(=O)NCc2c(C)cc(C)[nH]c2=O)ccc1C
Percent Effect (30 µM, 30.03 µM): 17.33%

NC(=O)c1c[nH]nc1NC(=O)c1cccc(Cl)c1
Percent Effect (30.3 µM, […]): -12.02%

CC(C)N1CCCC1c1cc(CO)[nH]n1.O=CO (configuration not stated)
Percent Effect (30.3 µM, […]): -7.818%

O=C(NCc1cccnc1)N1CCC2(CC(=O)N(c3ccsc3)C2)C1.O=C(O)C(F)(F)F (configuration not stated)
Percent Effect (30.3 µM, […]): -73.27%

Cc1ccsc1-c1cccc(-c2ccn(CC3CCNC3)n2)c1 (configuration not stated)
Percent Effect (30 µM, 30.03 µM): 33.01%

Cc1ccc(Oc2cc(F)ccc2O[C@@H]2CCC[C@@H](N)[C@H]2O)cc1
Percent Effect (30.3 µM, […]): 100.7%

CNCc1cc(F)ccc1Oc1ccc(F)cc1
Percent Effect (30.3 µM, […]): -17.97%

N[C@@H]1CCC[C@@H](Oc2ccc(F)cc2Oc2ccccc2)[C@@H]1O
Percent Effect (30.3 µM, […]): 101.1%

Cc1cc(C)nc(N2CC[C@H](Oc3ccccc3F)[C@@H](O)CC2)n1
Percent Effect (30.3 µM, […]): -2.702%

Cc1noc(C)c1C(=O)N[C@@H]1CCC[C@@H](Oc2ccccc2)[C@@H]1O
Percent Effect (30.3 µM, […]): 5.859%

CN(C(=O)c1ccon1)[C@@H]1CCC[C@@H](Oc2ccccc2)[C@@H]1O
Percent Effect (30.3 µM, […]): -27.68%

Cc1noc(C)c1C(=O)N[C@@H]1CC[C@@H](Oc2ccccc2)[C@@H]1O
Percent Effect (30.3 µM, […]): -4.467%

N[C@@H]1CCC[C@@H](Oc2ccc(F)cc2Oc2cccc(F)c2)[C@@H]1O
Percent Effect (30.3 µM, […]): 3.71%

CN[C@@H]1CCC[C@@H](Oc2ccccc2Oc2ccc(C)cc2)[C@@H]1O
Percent Effect (30.3 µM, […]): 101%

Cc1ccc(N2CC[C@H]3O[C@@H](C(=O)N4CCCCO4)CC[C@H]32)nn1.O=C(O)C(F)(F)F
Percent Effect (30.3 µM, […]): -38.73%

Cc1cc(C(=O)N2CCc3nnc(N)cc3C2)c(C)n1-c1ccccc1
Percent Effect (10 µM): -23.32%
Percent Effect (30.3 µM, […]): -29.37%

Cc1ccoc1-c1nnc(CN2CCn3c(C)nnc3C2)o1
Percent Effect (10 µM): -13.57%
Percent Effect (30.3 µM, […]): -3.504%

CN(C)c1cc(C2CCCN(S(=O)(=O)c3cn[nH]c3)C2)ccn1 (configuration not stated)
Percent Effect (30.3 µM, […]): -2.52%

Cc1cccc(CNc2cc(C3CCCNC3)ccn2)n1.Cl (configuration not stated)
Percent Effect (30.3 µM, […]): 3.917%

CCC1CN(C)c2ccccc2CN1C(=O)Nc1ccccc1OC (configuration not stated)
Percent Effect (30.3 µM, […]): 42.13%

CC(c1cccnc1)N(C)Cc1cc(O)c2cc(F)ccc2n1 (configuration not stated)
Percent Effect (30 µM, 30.03 µM): -16.14%

Br.Cn1cc(CN2CCC(c3cc(COc4cccc(Cl)c4)[nH]n3)C2)cn1 (configuration not stated)
Percent Effect (30.3 µM, […]): 49.27%

O=C(O)C(F)(F)F.O=C(c1ccoc1)N1C[C@@H]2OCCN(c3ncccn3)[C@@H]2C1
Percent Effect (30.3 µM, […]): -8.279%

Cc1ccc2[nH]c(-c3cn(C4CCNCC4)nn3)nc2c1C
Percent Effect (30 µM, 30.03 µM): -22.65%

Cc1cccc2[nH]c(-c3cn(C4CCNCC4)nn3)nc12
Percent Effect (30 µM, 30.03 µM): -21.72%

Cc1c(C)c(C)c2[nH]c(-c3cn(C4CCNCC4)nn3)nc2c1C
Percent Effect (30 µM, 30.03 µM): 91.25%

O=C(NCC1CC1)C1CCC2(CCN(C(=O)c3cccnc3)CC2)O1.O=C(O)C(F)(F)F (configuration not stated)
Percent Effect (30.3 µM, […]): -34.45%

O=C([C@H]1C[C@@H]2CN(c3ncc(F)cn3)C[C@H]1O2)N1CCCC1
Percent Effect (30.3 µM, […]): -1.674%

Cc1cc(Cc2ccccc2F)cc(C2CCCNC2)n1 (configuration not stated)
Percent Effect (30.3 µM, […]): 18.5%

Cc1nc(C2CCCNC2)cc(N(C)CCc2ccccc2)n1 (configuration not stated)
Percent Effect (30.3 µM, […]): 33.93%

Cc1cc(Cc2ccccc2C)cc(C2CCCNC2)n1 (configuration not stated)
Percent Effect (30.3 µM, […]): 49.51%

Cc1cc(Nc2cnccn2)cc(C2CCCNC2)n1 (configuration not stated)
Percent Effect (30.3 µM, […]): -9.252%

Cc1cc(Cc2cccc(C(F)(F)F)c2)cc(C2CCCNC2)n1 (configuration not stated)
Percent Effect (30.3 µM, […]): 99.88%

Cc1cccc(Cc2cc(C)nc(C3CCCNC3)c2)c1 (configuration not stated)
Percent Effect (30.3 µM, […]): 100.3%

Cc1cc(Cc2ccccc2)cc(C2CCCNC2)n1 (configuration not stated)
Percent Effect (30.3 µM, […]): 2.708%

Cc1cc(Cc2ccc(F)cc2)cc(C2CCCNC2)n1 (configuration not stated)
Percent Effect (30.3 µM, […]): 51.54%

Cc1nc(NC2CCCCC2)cc(C2CCCNC2)n1.Cl (configuration not stated)
Percent Effect (30.3 µM, […]): 43.9%

CN1CC(=O)N(c2cnn(C)c2)CC12CCN(Cc1cccs1)C2.O=C(O)C(F)(F)F.O=C(O)C(F)(F)F (configuration not stated)
Percent Effect (30 µM, 30.03 µM): -5.896%
